# sdo1 growth: sdo1-depleted yeast growth rescue; AID 817; S. cerevisiae sdo1-depleted JHY4D growth rescue, OD600 30 h; active compounds read high; pdr5 snq2 efflux-pump mutant strain; hit rate 0.21% among 140,000; z-score at 10 µM;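 active = z-score above 3 at both the 24 hr and the 30 hr optical density reads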;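 also: z-score against mean and SD of all compound wells on the same plate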
# INS promoter inh: TRM-6 insulin promoter activity inhibition; TRM-6 cells (human fetal islet line), insulin promoter-eGFP reporter, imaging; reporter expression induced with tamoxifen; inhibition, % at 2 µM; hit rate 0.9% among 130,000; AID 1273;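 active = inhibition above the mean plus 3 SD, with well images judged a real hit on visual review, cut at about 60% in these data, passing the limit was not always enough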
# ROMK primary: modulates human ROMK potassium channel activity; P48048; Tet-inducible ROMK, thallium flux fluorescence; actives lie on both sides; B-score at 10 µM; hit rate 2% among 130,000;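 active = signal ratio slope over the read window, or its plate-corrected B-score, at least 3 SD from the plate mean, either direction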;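 also: B-score of the F/F0 ratio slope over 7 to 12 s after thallium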
# Target sequence (P48048 whole entry, looked up): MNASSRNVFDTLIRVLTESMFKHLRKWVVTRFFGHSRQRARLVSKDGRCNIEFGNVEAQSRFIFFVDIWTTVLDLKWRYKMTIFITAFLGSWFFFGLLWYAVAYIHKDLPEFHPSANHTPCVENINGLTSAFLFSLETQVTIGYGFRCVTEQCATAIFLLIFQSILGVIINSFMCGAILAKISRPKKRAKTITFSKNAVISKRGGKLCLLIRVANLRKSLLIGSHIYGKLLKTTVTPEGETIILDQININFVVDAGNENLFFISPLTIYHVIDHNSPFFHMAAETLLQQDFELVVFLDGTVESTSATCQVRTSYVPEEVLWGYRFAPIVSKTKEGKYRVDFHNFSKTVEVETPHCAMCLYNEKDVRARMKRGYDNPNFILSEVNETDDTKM
# Measles CPE: protection of cells from measles virus | Measles virus-infected cells, CPE protection, absorbance | protection (pct of control), % at 4 µM | hit rate 1.5% among 140,000 | AID 841; in the data active = protection mostly above about 24%, no sharp cut-off; inactive = mostly below about 26%
# Starred values were filed as active, the others as inactive; . = no result shown; [ ] = remark or other dose. Hits are enriched below; roughly 3% of the tested compounds scored in any of these assays.
SMILES,sdo1 growth,INS promoter inh,ROMK primary,Measles CPE
O=C(NCC1CCCO1)c1ccc(OC2CCN(C(=O)C3CC3)CC2)cc1 (configuration not stated),.,.,1.3,.
O=C(O)CNC(=O)/C=C/c1ccc(Cl)cc1Cl,.,.,0.12,.
CCCc1ccc(Oc2c(-c3ccc(O)c(C)c3O)n[nH]c2C)cc1,-2.6,.,.,12
COc1cc(C(=O)OCC#N)ccc1OCc1c(C)noc1C,.,.,0.47,.
O=C(NCC1CCCO1)c1c(O)c2cccc3c2n(c1=O)CCC3 (configuration not stated),-1.5,71*,-0.17,6
CCCC(c1nnnn1Cc1ccco1)N1CCN(C(=O)c2ccco2)CC1 (configuration not stated),1.3,43,0.0092,44*
COC(=O)CSc1nnc(CNC(=O)Cc2ccccc2)n1-c1ccccc1OC,0.14,.,.,21
CC(=O)Nc1ccc(NC(=O)/C=C/c2cccc(C(F)(F)F)c2)cc1,0.58,-7,0.47,5
Cc1cccc(C(C)(C)C)c1OCCn1ccnc1,-1.8,89*,.,26*
CCC(C)Cn1c(S(=O)(=O)O)nc2ccccc21 (configuration not stated),1.6,31,0.052,50*
CC1CN(C(=O)Nc2ccc(Br)cc2Cl)CC(C)O1 (configuration not stated),.,-32,-0.0027,.
CC(=O)OC1=C(C#N)Cn2ccc3cccc1c32,1.6,.,-1.5,57*
S=c1nn[nH]n1C12CC3CC(CC(C3)C1)C2,0.21,-33,.,34*
CCOCCCNC(=O)C(NC(=O)c1ccccc1O)c1ccc(Cl)cc1 (configuration not stated),.,.,0.31,.
COc1ccc(OC)c(C2C3=C(CC(C)(C)CC3=O)Nc3nnnn32)c1 (configuration not stated),0.54,67,-0.37,31*
CC1=Nn2c(nnc2-c2ccccc2Cl)SC1,1.4,88*,.,2
CCC(=O)N/C(N)=N/c1nc(C)c2cc(OC)ccc2n1,-0.27,80*,.,11
COc1ccc(-c2ocnc2C(=O)N2CCN(C(c3ccccc3)c3ccccc3)CC2)cc1,.,14,.,.
O=C(c1ccccc1)c1ccccc1C(=O)N1CCOCC1,0.3,90*,.,14
N#C/C(=N\Nc1cccc([N+](=O)[O-])c1)C(=O)c1ccc(Br)cc1,.,.,3.1*,.
CCOC(=O)c1[nH]c2ccc(OC)cc2c1C,-0.25,.,-0.27,9
CC(C)Cc1c(O)nc(SCCN2CCOCC2)[nH]c1=O,0.54,0,-0.46,72*
Cc1ccc2cc(CN(Cc3cccs3)Cc3nnnn3CC3CCCO3)c(=O)[nH]c2c1 (configuration not stated),0.1,.,.,31*
O=C(NC1CCCCC1)NC1CC2CCC(C1)N2C(=O)NC1CCCCC1 (configuration not stated),1.3,-6,.,25*
COc1ccc2ccccc2c1C(=O)/C=C\c1ccoc1,-1,79*,0.22,7
SMILES,sdo1 growth,INS promoter inh,ROMK primary,Measles CPE
CCOC(=O)N1CCN(C(=O)c2ccc3c(=O)n(-c4ccc(F)cc4)c(=S)[nH]c3c2)CC1,1.1,-41,-0.27,28*
c1ccc(CN2CCC(Nc3ncnc4sccc34)CC2)cc1,.,.,-0.85,.
O=c1c(-n2cncn2)c[nH]n1-c1cccc(Cl)n1,.,92*,0.82,.
COc1cccc2c(=O)n(CC(=O)Nc3ccccc3)ccc12,0.44,.,.,90*
O=C(CCCN1C(=O)c2ccccc2C1=O)Nc1ccc2c(c1)OCCO2,.,29,1.2,.
CN(C)C(=O)c1cc(C(=O)c2ccc(C(F)(F)F)cc2F)c[nH]1,.,-56,0.017,.
COc1cc2ncnc(NCc3ccccc3Cl)c2cc1OC,.,.,-1.6,.
CC(C)(C)NC(=O)NC(=O)CN1CCN(c2ncc(C(F)(F)F)cc2Cl)CC1,0.07,68*,-0.34,8
CCOC(=O)c1cc(-c2ccccc2)sc1NC(=O)C(C)N1C(=O)c2ccccc2C1=O (configuration not stated),0.42,-27,.,28
O=S(=O)(Nc1ccc(N2CCCCC2)cc1)c1cccs1,-1.2,.,.,5
O=C(OCc1ccccc1)c1ccc2c(c1)-c1ccccc1C2=O,-0.76,-26,.,2
CC(C)(C)n1ncc2c(=O)n(CC(=O)NCc3ccccc3)cnc21,0.04,.,4.2*,4
N[C@@H](Cc1ccccc1)c1nnc(SC/C=C/c2ccccc2)o1,.,.,-1,.
CC(C)CSc1nsc(N)n1,0.72,86*,.,3
